This note sets out measurements from ChEMBL document CHEMBL4513216, “Probing the Open Global Health Chemical Diversity Library for Multistage-Active Starting Points for Next-Generation Antimalarials” (ACS Infect Dis, 2020).

The campaign covered roughly 69,000 compounds. About 8,600 (12%) showed an effect of 50% or more. Shown is part of a subset that was picked to be rich in strong results.

For this test, the system named is Plasmodium berghei. In words: Screen against P. berghei liver stage (PbLuc), transformed with Luciferase, at 10uM. The format is functional, HepG2. The following applies: tested at 10 uM.
With `Cc1nnc(C2CCN(C(=O)c3cnc4ccccc4n3)CC2)s1`, the INHIBITION came to 31.2%.
The figure for `CCOCC1CCCN(C(=O)NCc2cn3c(C)cccc3n2)C1` (stereo not drawn) is 21.6%; for `Cc1nc[nH]c1CN1C[C@H]2CC[C@@H](C1)N(C(=O)CCc1cccnc1)C2` it is 8.38%; for `CCOc1ncccc1NC(=O)N1CCN(c2ccc(O)cc2)CC1` it is -5.845%.
To `CNC(=O)c1csc(-c2cccnc2)n1` belongs -17.2%; to `COC(=O)C(C)Sc1nnnn1C1CCOCC1` (stereo not drawn), 23.6%; to `O=C(Cn1ncc2c(c1=O)CCCC2)Nc1cccc2[nH]ccc12`, 30.2%.
The figure for `CC(C)[C@@H]1CN(C(=O)C2(c3ccccc3)CCN(C)CC2)C[C@H]1C(=O)O` is 64%.
Take `CCc1nccn1C1CCCN(C(=O)c2ccc3c(c2)nnn3C)C1` (stereo not drawn): the INHIBITION is on record as 12.7%.
The figure for `Cc1cc(CNc2cccc(C(=O)N(C)c3ccccc3)c2)no1` is 45%; for `CCO[C@H]1C[C@@H](O)C12CCN(C1Cc3ccccc3C1)CC2` it is 50.3%; for `COCC1c2c(cnn2C)CCN1Cc1ccco1` (stereo not drawn) it is 35.8%.
As to `CCOc1ccc(-c2nc(CN(C)Cc3c(C)noc3C)cs2)cc1`, the INHIBITION came to 88.5%.
The figure for `Cc1cc(C(F)(F)F)nc(CNC(=O)CCC2CCCN(C)C2)n1` (stereo not drawn) is 29.4%; for `Cn1ccnc1CN1CCC2(CC1)CCN(c1ccccc1)C2=O` it is 16.6%; for `CCc1nc2n(n1)CC(NCCC(=O)Nc1cc(C)on1)CC2` (stereo not drawn) it is 7.08%.
In the case of `Cc1noc(CN2Cc3ccccc3CC2c2nnc(C)o2)n1` (stereo not drawn), the INHIBITION is 20.2%.
To `CC(C)Cc1cc(C(=O)N2CC(OCc3ccccc3F)C2)n(C)n1` belongs 43.2%; to `COc1ccc(Oc2cc(CN)ccn2)cc1`, 62.4%; to `CCc1c(C(=O)O)nnn1-c1ccc(C)cc1C`, 39.2%.
To `Cc1ccc(O)c(CNc2cccc(OCCF)c2)n1` belongs 9.91%.
The figure for `Cc1nnsc1C(=O)NCc1nn(C)c2c1COCC2` is -2.09%.
Consider `CC(C)c1cc(C2CCN(C(=O)Cn3cnnn3)CC2)[nH]n1`, for which the INHIBITION was 35.1%.
The figure for `Cc1nc(CCN)cc(N2CCC(O)(c3ccccc3)C2)n1` (stereo not drawn) is 7.1%.
To `CC1c2ncc(COc3cccnc3)n2CCN1Cc1cnn(C)c1` (stereo not drawn) belongs 34%; to `Cc1cnc2n1CCN(C)C21CCN(C(=O)CC(C)C)CC1`, 0.547%; to `CC(NCc1nnc2n1CCCC2)C(=O)N1CCc2sccc2C1` (stereo not drawn), -21.9%.
For the molecule `Cc1cccc(CN2CCc3ncnc(-c4ccsc4)c3CC2)n1`, the INHIBITION was 53.2%.
As to `CCc1noc(CCC(=O)N2CCC(c3ccn[nH]3)C2)n1` (stereo not drawn), the INHIBITION is listed as 10.97%.
Regarding `COCC(=O)NC(c1ccc(Cl)cc1)C(F)(F)F` (stereo not drawn), the INHIBITION came out at -21.8%.
Take `Cc1nn(C)c(N(C)C)c1CNCc1cccnc1N(C)C`: the INHIBITION is -17.4%.
The figure for `CCN1CC(COc2ccccc2)Oc2ncccc2S1(=O)=O` (stereo not drawn) is 13.9%.
For the molecule `Cc1ccc2c(c1)CCCN2C(=O)c1cncc(Br)c1`, the INHIBITION is 6.88%.
The figure for `c1csc(-c2noc(C3CCCNC3)n2)c1` (stereo not drawn) is 41.5%; for `CCOC1COC2(CCN(Cc3cccc(C#N)c3)CC2)C1` (stereo not drawn) it is 29.7%; for `Cc1nc(NC(=O)CN2C(=O)c3ccccc3NC2C(C)C)sc1C` (stereo not drawn) it is 32.2%.
To `Clc1ccccc1CCN1CCN(c2ccc3nncn3n2)CC1` belongs 72.8%; to `O=C(Nc1ccc(I)cc1C(=O)NCCN1CCOCC1)c1ccco1`, 52.2%.
Take `COc1nc2c(cc1C(=O)N1CC[C@H](CO)[C@@H](O)C1)CCC2`: the INHIBITION is 61%.
To `CC(C)N1[C@H](CN2CCCC2)C[C@@H]2CN(Cc3ccoc3)CC[C@@H]21` belongs -75.9%; to `O=C(c1ccsc1)N1CC[C@@H](N2CCOCC2)[C@@H]1Cc1ccccc1`, -2.72%; to `CC(C)N(C)Cc1cn2c(n1)CN(Cc1ccsc1)CC2`, -14.9%.
To `CC(C)NC(=O)N1CCCC2(CCN(c3ccccc3)C2=O)C1` (stereo not drawn) belongs -20.8%; to `CCCNC(=O)C[S+]([O-])Cc1csc(C2CCCCC2)n1` (stereo not drawn), 23%; to `CN1C(=O)CC(C(=O)O)C12CCN(Cc1ccc(Cl)c(Cl)c1)CC2` (stereo not drawn), 5.46%.
As for `COc1ccc(C(=O)C2CCCN(Cc3ccon3)C2)c(OC)c1` (stereo not drawn), the INHIBITION was 47.7%.
With `O=C(c1cccc(C2CCNC2)c1)N1CCC(c2ccncc2)CC1` (stereo not drawn), the INHIBITION came to -19.1%.
For the molecule `CCc1nnc(C(C)N(C)Cc2c(C)nn(-c3ccccc3)c2C)o1` (stereo not drawn), the INHIBITION was found to be -77.1%.
As for `CCc1n[nH]c(C2CN(C(=O)c3cnc(C)nc3CC)CCO2)n1` (stereo not drawn), the INHIBITION is listed as -49.5%.
On to `COc1ccc(C(O)CNC(=O)NCc2c(C)cc(C)[nH]c2=O)cc1` (stereo not drawn), for which the INHIBITION came out at 16.9%.
For the molecule `CNc1nc(C)c(C(=O)N2C[C@@H]3CC[C@H]2CN(c2cnccn2)C3)s1`, the INHIBITION is reported as -26.1%.
With `CC(C(=O)N1CCn2cncc2C1)N1CCCC1` (stereo not drawn), the INHIBITION is reported as 47.9%.
The figure for `CC(C(=O)Nc1ccc(Cl)cn1)N1CCc2nn(C)c(=O)cc2C1` (stereo not drawn) is 6.23%; for `CCn1nc(C)c(CNC(=O)c2nnc3ccc(OC)cc3n2)c1C` it is 41.6%; for `Nc1nc(C(=O)NCC2CCC3(CCNCC3)CO2)cs1` (stereo not drawn) it is 55.6%.
The figure for `CN(Cc1cccc2cnccc12)C(=O)CCc1n[nH]c2c1CCCC2` is 34.9%; for `CC(=O)N1CCN(C(=O)CCCc2nnc(-c3ccccc3)o2)CC1` it is 28.8%; for `CCOc1ccc(CC(=O)N2CCN(c3nccn3C)CC2)cc1` it is 15%.
Consider `CNc1nc(C(=O)N2CCC3(CCCN(CCOC)C3=O)C2)cs1` (stereo not drawn), for which the INHIBITION amounted to 36.2%.
The figure for `C[C@H](O)c1cnn(-c2ccccc2)c1` is -13.1%.
To `Cc1cc(C)c2ncn(CCC(C)O)c(=O)c2c1` (stereo not drawn) belongs 6.28%; to `O=C(CCc1ccccc1F)NS(=O)(=O)c1ccc2c(c1)OCCCO2`, 16%; to `O=C1CC2(CCN(Cc3ccoc3)CC2)CN1Cc1cc(F)cc(F)c1`, 73.4%.
The figure for `CCc1cc2c(N3CCCC(c4cc(C(N)=O)[nH]n4)C3)ncnc2s1` (stereo not drawn) is 55%; for `Cc1cccc(CN2CCc3[nH]nc(C(=O)N(C)C)c3C2)n1` it is -45.5%.
Turning to `Cc1ccc(C(=O)N(C)Cc2ccc(Br)o2)c(=O)[nH]1`, the INHIBITION is reported as 38.6%.
To `COc1ccc(C(=O)NCCCNc2ncccn2)c(OC)c1` belongs 30.8%; to `Cc1ccc2nc(CN3CCCCC3C(=O)N3CCOCC3)cn2c1` (stereo not drawn), 20%.
To `O=C(Nc1cccnc1-n1cc(Cl)cn1)C1CC1` belongs 41.5%.
Turning to `CN1CCCN(S(=O)(=O)c2cccc(C(=O)N3CCCCCC3)c2)CC1`, the INHIBITION is 36%.
On to `Cc1ccc(CN(Cc2ccccn2)C(=O)C2CCCCCN2C)s1` (stereo not drawn), for which the INHIBITION is recorded as 27.6%.
For `Cc1nn(-c2ccccc2)c(C)c1-c1ccnc(N2CCC(O)CC2)n1`, the INHIBITION stood at 20.2%.
Take `Cc1noc(C(C)C)c1C(=O)NCc1cccc(CN(C)C)c1`: the INHIBITION is 51.1%.
With `CC(C)(C)c1nccc(N2CCC(OCCN3CCCCC3)C2)n1` (stereo not drawn), the INHIBITION is on record as 66.5%.
The figure for `COc1c(CNC2CCCOc3ccc(F)cc32)c(C)nn1C` (stereo not drawn) is -63.5%.
To `CC(=O)N1CCC(NC(=O)Cc2nc3nc(C)cc(C)n3n2)CC1` belongs 4.25%.
To `CCOCCN1CCN(CC(O)c2ccc(OC)cc2)CC1` (stereo not drawn) belongs -9.39%; to `Cc1c(-c2ccccc2)ncn1CC(c1cccnc1)N1CCOCC1` (stereo not drawn), 37.2%; to `Cc1nc(N2CCOCC2)ncc1-c1cc(O)nc(N2CCCC2)n1`, -27.1%.
Consider `CCN1CCC(NC(=O)CN2CCCC2Cn2cc(C)cn2)CC1` (stereo not drawn), for which the INHIBITION is reported as 11.2%.
`COc1cccc(CNCCc2cccc(C(N)=O)c2)c1`: the INHIBITION was determined as -0.758%.
With `CCO[C@@H]1C[C@H]2CN(S(=O)(=O)c3cccs3)CCN2C1`, the INHIBITION was 57.1%.
Consider `CC(C)(Cn1cnc(-c2ccccc2)c1-c1ccco1)N1CCOCC1`, for which the INHIBITION stood at 51.7%.
`Cc1cccc(OCCC(=O)NCC2CN(C)CCO2)c1C` (stereo not drawn): the INHIBITION was -36.85%.
For `OC1CCCN(Cc2ccnc(-c3cccnc3)n2)C1` (stereo not drawn), the INHIBITION turned out to be 19.6%.
As to `COCCS(=O)(=O)Cc1nnnn1-c1ccccc1`, the INHIBITION is on record as 26.9%.
For `Cn1cc(NC(=O)N2CCCC2c2cccnc2)ccc1=O` (stereo not drawn), the INHIBITION turned out to be -72.2%.
For the molecule `CN(C)CCn1nc(C2CCN(Cc3ccccc3)C2)c2cccnc21` (stereo not drawn), the INHIBITION is 28.3%.
As for `Cc1nc(CNC(=O)NC(C)c2ccc3c(c2)OCCCO3)cs1` (stereo not drawn), the INHIBITION is recorded as 1.04%.
Take `Cc1noc(C)c1C(=O)N1CCCN(Cc2nccn2C(C)C)CC1`: the INHIBITION was 4.1%.
The figure for `CCn1cc(CN2CCCN(C(=O)c3sc(C)nc3C)CC2)cn1` is 7.08%; for `CC(C)(C)C(=O)N1CC(=O)N(Cc2ccco2)CC(O)C1` (stereo not drawn) it is 40.4%.
The figure for `O=C(c1ccco1)N1Cc2cnn(CC3CC3)c2C(COCC2CC2)C1` (stereo not drawn) is 50.4%; for `Cc1ccsc1CNCC1CCCN1c1cccnn1` (stereo not drawn) it is -36.25%.
As to `Fc1ccc2c(c1)C1(CCNCC1)CC2OCC1CC1` (stereo not drawn), the INHIBITION is -5.63%.
The figure for `O=C(CO)N1CCC(F)(F)C2(CCN(c3ccccc3)C2)C1` (stereo not drawn) is 31.4%; for `CCN(CC)C(=O)CNS(=O)(=O)c1cc(Br)ccc1F` it is 23%.
Turning to `CC(=O)NC1CCCN(Cc2ccc(OCc3ccccn3)cc2)C1` (stereo not drawn), the INHIBITION stood at 41.8%.
In the case of `COc1ccc(N(C(=O)c2ccccn2)C(C)C)cc1F`, the INHIBITION was 50.8%.
To `Cc1nc[nH]c1CN1C[C@H]2CC[C@@H](C1)N(C(=O)CCc1cnn(C)c1)C2` belongs 40.1%; to `Cc1ccc(S(=O)(=O)c2ncccc2CN2CCN(C)CC2)cc1`, 68.4%; to `CN(C)C[C@@H]1CCC[C@@H]2CN(c3nccc(C(F)(F)F)n3)C[C@@H]21`, -3.58%.
On to `CSc1ccc(CNC2CCN(CCc3ccncc3)CC2)cc1`, for which the INHIBITION was 16.1%.
To `CC(NC(=O)NCCc1cnn(C)c1)c1ccc(Cl)s1` (stereo not drawn) belongs 68%.
Take `Cc1ccc(N2CCC(NCc3cnc(C4CCC4)s3)CC2)nc1`: the INHIBITION is listed as 34.7%.
The figure for `CO[C@@H]1CC[C@H]2[C@H]1OCCN2C(=O)COc1ccc(F)cc1` is 29.6%.
In the case of `CCn1c(SCC(N)=O)nnc1C(C)NC(=O)c1ccc(Cl)cc1` (stereo not drawn), the INHIBITION was 31.6%.
To `Cc1ncc(CC(=O)N2CCC(N3C[C@@H](C)O[C@@H](C)C3)CC2)c(=O)[nH]1` belongs 37.4%.
